Only some compounds are listed: those with a hit (about 12% of all), similar ones and a draw of the others.
m-calpain inh: inhibitors of pig calpain II, primary screen, biochemical, fluorogenic peptide substrate, 1536-well | purified calpain II, 30 min | inhibition, % at 16 µM | hit rate 0.37% among 220,000;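 active = inhibition above about 50%, limit read from the data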
KCC2 mod: KCC2 cotransporter modulators, thallium flux, primary screen, cell-based, HEK293 KCC2, FluoZin-2 fluorescence, MLSMR; AID 1456, 2008; hit rate 2.2% among 190,000; KCC2 cells, thallium flux FluoZin-2 fluorescence; Solute carrier family 12 member 5 (Homo sapiens), Q9H2X9; B-score of Tl+ flux slope (higher = more flux/activation; lower = inhibition) at 10 µM;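 active = thallium flux slope and its plate-corrected score both differing from the plate sample mean at a set confidence after two filtering rounds, in either direction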;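 also: slope of fluorescence scaled to starting intensity during 10 to 20 s after thallium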
Target sequence (Q9H2X9 whole entry, looked up): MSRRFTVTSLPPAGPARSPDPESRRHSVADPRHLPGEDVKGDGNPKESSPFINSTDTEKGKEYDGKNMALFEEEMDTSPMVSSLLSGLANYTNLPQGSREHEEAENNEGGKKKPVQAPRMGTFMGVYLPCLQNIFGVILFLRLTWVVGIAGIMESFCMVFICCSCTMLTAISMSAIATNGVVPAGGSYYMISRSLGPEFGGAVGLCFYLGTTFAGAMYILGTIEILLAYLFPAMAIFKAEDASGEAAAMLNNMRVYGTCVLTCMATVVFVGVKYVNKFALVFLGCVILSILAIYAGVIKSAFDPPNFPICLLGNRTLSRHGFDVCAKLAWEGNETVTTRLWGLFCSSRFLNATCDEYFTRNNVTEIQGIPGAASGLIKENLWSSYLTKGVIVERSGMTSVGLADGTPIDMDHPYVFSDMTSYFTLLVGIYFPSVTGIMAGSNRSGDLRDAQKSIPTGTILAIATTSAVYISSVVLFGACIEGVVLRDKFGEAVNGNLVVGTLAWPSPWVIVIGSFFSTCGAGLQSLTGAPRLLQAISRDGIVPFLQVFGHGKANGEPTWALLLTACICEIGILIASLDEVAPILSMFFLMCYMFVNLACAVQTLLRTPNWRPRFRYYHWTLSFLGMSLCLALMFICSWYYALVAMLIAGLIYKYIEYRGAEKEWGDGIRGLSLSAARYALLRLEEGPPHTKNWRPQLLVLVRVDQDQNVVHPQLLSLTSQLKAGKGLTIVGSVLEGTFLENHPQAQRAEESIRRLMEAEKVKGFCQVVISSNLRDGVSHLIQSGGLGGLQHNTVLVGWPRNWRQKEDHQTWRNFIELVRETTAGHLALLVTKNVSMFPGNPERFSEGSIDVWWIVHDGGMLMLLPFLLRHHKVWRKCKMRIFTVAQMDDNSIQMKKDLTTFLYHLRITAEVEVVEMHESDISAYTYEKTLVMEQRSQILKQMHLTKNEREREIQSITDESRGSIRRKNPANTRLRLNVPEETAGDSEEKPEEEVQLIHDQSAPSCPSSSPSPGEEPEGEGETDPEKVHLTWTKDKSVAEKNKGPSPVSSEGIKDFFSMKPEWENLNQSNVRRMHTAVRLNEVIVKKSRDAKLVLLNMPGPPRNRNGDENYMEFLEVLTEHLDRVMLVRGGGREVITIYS
WT yeast gro inh: growth inhibition of WT strain, primary screen, mitochondrial fusion inhibitor project, WT and mutant strains, chemical genetic | inhibition, % at 10 µM | hit rate 2.1% among 190,000 | AID 1362, 2008 | mitochondrial fusion phenotypic screen; in the data active = inhibition above about 58%; tested in S. cerevisiae
L major viab: Leishmania major promastigote growth inhibition, primary screen; Leishmania major promastigotes, resazurin fluorescence viability; inhibition, % at 10 µM; hit rate 9% among 200,000; in the data active = inhibition above about 50%;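 also: promastigotes grown with compound for 44 hours at 28 °C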
ROMK primary: ROMK potassium channel modulators, primary screen, cell-based, thallium flux, MLSMR library. ATP-sensitive inward rectifier potassium channel 1 (Homo sapiens), P48048. Tet-inducible ROMK, thallium flux fluorescence; actives lie on both sides. B-score at 10 µM. hit rate 2% among 130,000. AID 1918, 2009;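 active = signal ratio slope over the read window, or its plate-corrected B-score, at least 3 SD from the plate mean, either direction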;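 also: B-score of the F/F0 ratio slope over 7 to 12 s after thallium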
KCC2 secondary: KCC2 modulators in sodium-free buffer, confirmation, cell-based, HEK293 KCC2, thallium flux, secondary assay; normalised thallium flux (F/F0 slope) at 10 µM; hit rate 15% among 3,700; FluoZin2 fluorescence; hits give high values; AID 1713, 2009; shares compounds with KCC2 mod;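 active = thallium flux slope above the same plate's solvent-only control mean plus 3 SD; inconclusive = the two replicate wells disagree; inactive = no significant difference from solvent-only control wells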
KCC2 bumet counter: thallium flux persisting under bumetanide in KCC2 cells, confirmation, counter-screen for KCC2 modulator project, cell-based, HEK293 KCC2, FluoZin2, secondary assay 3; shares compounds with KCC2 mod; HEK293-KCC2 + bumetanide/ouabain; hits give high values; normalized thallium flux at 10 µM; hit rate 49% among 3,700; AID 1714, 2009;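 active = thallium entry rate above the same plate's blocked-transporter control wells by more than 3 SD; inconclusive = the two repeat wells disagree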;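 also: raw slope of fluorescence over initial fluorescence between 10 and 20 s after thallium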
KCC2 sec2: KCC2 modulators without ouabain present, confirmation, cell-based, HEK293 KCC2, thallium flux, FluoZin2, secondary assay 2. hit rate 23% among 3,700. shares compounds with KCC2 mod. normalized thallium flux at 10 µM. thallium flux FluoZin2 fluorescence; actives lie on both sides; F/F0 rise rate, 10–20 s post-thallium;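 active = thallium flux slope more than 3 SD above or below the plate's solvent-only control mean, mostly below; inconclusive = the two repeat wells disagreed; inactive = no significant shift from solvent-only controls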;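 also: raw slope with 0.1% DMSO as baseline and bumetanide as block control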
HEK counter1: thallium flux modulation in parental HEK cells, confirmation, counter-screen for KCC2 modulator project, cell-based, counterscreen 1. thallium flux rate (normalised fluorescence) at 10 µM. HEK293 parental cells, thallium flux FluoZin2, ouabain; baseline-ratio fluorescence slope, 10–20 s after thallium. hit rate 46% among 3,700. shares compounds with KCC2 mod;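 active = thallium flux rate significantly above the same plate's solvent-only control wells, beyond their mean plus 3 SD; inconclusive = the two replicate wells gave conflicting results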
KCC2 ouabain: KCC2 inhibitors and activators, ouabain retest, confirmation, HEK-KCC2 cells; shares compounds with KCC2 mod; HEK293-KCC2, thallium flux FluoZin2 fluorescence; bidirectional: low = inhibitor, high = activator; raw Tl+ flux slope (below DMSO = inhibition, above = activation) at 10 µM; hit rate 48% among 3,700;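 active = thallium flux slope beyond 3 SD from same-plate DMSO control mean in most replicates, usually higher, sometimes lower; inconclusive = repeat tests gave conflicting results; inactive = no significant difference from controls in most replicates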;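 also: slope of initial-normalized fluorescence between seconds 10 and 20 after thallium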
HEK counter2: native HEK Tl+ uptake effects, second counter-screen – HEK cells, counterscreen 2, counter-screen for KCC2 modulator project, confirmation; hit rate 33% among 3,700; shares compounds with KCC2 mod; HEK293 parental, thallium flux FluoZin-2 fluorescence slope; thallium flux slope at 10 µM;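 active = thallium flux slope above the same plate's solvent-control mean plus 3 SD in both duplicate wells; inconclusive = duplicate wells that disagreed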;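 also: run without ouabain in cells lacking the KCC2 cotransporter; slope of fluorescence scaled to its starting value between 10 and 20 s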
* hit, by the source's call; ? = inconclusive; nt = no result given.

SMILES | m-calpain inh | KCC2 mod | WT yeast gro inh | L major viab | ROMK primary | KCC2 secondary | KCC2 bumet counter | KCC2 sec2 | HEK counter1 | KCC2 ouabain | HEK counter2
CCCN(Cc1ccc(N(C)C)cc1)CC1CC1 | 1 | 0.25 | -2 | 13 | -1.3 | nt | nt | nt | nt | nt | nt
Cc1ccc2nc(NC(=S)NC(=O)c3ccco3)sc2c1 | 19 | 64* | 16 | 40 | 1.1 | 0.024* | 0.15* | 0.057* | 0.084* | 0.076* | 0.042*
CCOc1ccc(/C=N/NC2=NCCCCC2)cc1 | -10 | 0.54 | 2 | 19 | 0.51 | nt | nt | nt | nt | nt | nt
Cc1nn2c(NCC(C)C)c3c(nc2c1-c1ccccc1)CCC3 | -232 | 9.5* | -4 | 4 | nt | 0.0088 | 0.0052 | 0.03 | 0.0073 | 0.018 | 0.011
O=C(c1ccco1)N1c2ccccc2Sc2ccccc21 | 25 | -1.6 | 20 | 32 | nt | nt | nt | nt | nt | nt | nt
O=C(CSc1nc2ccc(N3CCOCC3)cc2c(=O)n1CCc1ccccc1)NCC1CCCO1 (configuration not stated) | -273 | 6.7* | 13 | 10 | -0.035 | 0.016 | 0.016* | 0.029 | 0.009* | 0.017 | 0.013*
O=C(Nc1ccccc1NC(=O)NC1CCCCC1)NC1CCCCC1 | -21 | 0.9 | -16 | 23 | nt | nt | nt | nt | nt | nt | nt
Cc1ccc(N2CCN(CC(O)COc3cccc4ccccc34)CC2)cc1 (configuration not stated) | 20 | nt | nt | nt | nt | nt | nt | nt | nt | nt | nt
O=C(NCCOc1ccc(F)cc1)c1ccccc1SCc1ccccc1 | 4 | -5.4* | 43 | -3 | nt | 0.0051 | ? | 0.019* | 0.0059* | 0.012* | 0.0089
COc1ccc2occ(C(=O)c3cccs3)c2c1 | -12 | nt | 5 | -2 | -0.79 | 0.0067 | 0.0071* | 0.03 | 0.0074 | 0.019 | 0.011
CCOc1ccc(C(=O)NCc2cccnc2)cc1[N+](=O)[O-] | 11 | 1.4 | 0 | -4 | 0.86 | nt | nt | nt | nt | nt | nt
COc1ccc(/C(C)=N/NC(=S)NCCc2ccccc2)cc1 | 21 | 7.7* | 67 | 9 | -0.64 | 0.011 | 0.016* | 0.03 | 0.021* | ? | ?
CN(C)c1ncc(S(=O)(=O)c2ccccc2)c(-c2ccc(Cl)cc2Cl)n1 | 17 | -5.7* | 3 | 4 | nt | 0.0059 | 0.0042 | 0.027 | 0.007 | 0.018 | 0.0091
COc1cc(NC(=O)C(C)C)ccc1NC(=O)c1ccco1 | -17 | nt | 47 | -7 | nt | nt | nt | nt | nt | nt | nt
NC(=O)c1c(NC(=S)Nc2ccccc2)sc2c1CCCC2 | -38 | 0.071 | 17 | -1 | 0.074 | nt | nt | nt | nt | nt | nt
O=C(CCc1ccccc1)Nc1ccc2c(c1)OCCO2 | -1 | 0.037 | -10 | -3 | nt | nt | nt | nt | nt | nt | nt
O=C(Cn1cnc2c(nnn2Cc2ccccc2F)c1=O)N1CCN(c2ccccc2)CC1 | -4 | nt | -11 | 5 | -0.54 | nt | nt | nt | nt | nt | nt
COc1cc2cc(C(c3nnnn3C3CCCC3)N3CCCCC3)c(=O)[nH]c2cc1OC (configuration not stated) | -107 | 1.1 | -13 | -1 | nt | nt | nt | nt | nt | nt | nt
Cc1c(NC(=O)CNCc2ccc3c(c2)OCO3)c(=O)n(-c2ccccc2)n1C | 6 | nt | nt | nt | nt | nt | nt | nt | nt | nt | nt
COC(=O)c1cc(=O)n(Cc2ccc(F)cc2)c(=NCc2ccc(F)cc2)s1 | -26 | 1.1 | 8 | -2 | -0.44 | nt | nt | nt | nt | nt | nt
CCC(=O)Oc1ccc(C(CC)C(CC)c2ccc(OC(=O)CC)cc2)cc1 (configuration not stated) | -7 | 11* | -7 | 0 | nt | 0.007 | 0.0049 | 0.029 | 0.008 | 0.02 | 0.011
O=C(NC(c1ccccc1)c1ccccn1)c1cccc([N+](=O)[O-])c1 (configuration not stated) | 15 | 0.026 | 8 | 10 | 0.44 | nt | nt | nt | nt | nt | nt
C=CCn1c(SCC(=O)c2ccc(F)cc2)nnc1-c1ccc2c(c1)OCO2 | 17 | -3.7* | -3 | 8 | -0.75 | 0.0077 | 0.0048 | 0.031 | 0.007 | 0.015* | 0.011
COc1cc(C(=O)Nc2ccc(S(=O)(=O)N3CCc4ccccc43)cc2)cc(OC)c1OC | -70 | nt | 0 | 29 | -0.015 | nt | nt | nt | nt | nt | nt
COC(=O)CC(NC(=O)C1CC1)c1ccc2c(c1)OCO2 (configuration not stated) | -20 | 0.81 | -11 | -9 | 0.082 | nt | nt | nt | nt | nt | nt
SMILES | m-calpain inh | KCC2 mod | WT yeast gro inh | L major viab | ROMK primary | KCC2 secondary | KCC2 bumet counter | KCC2 sec2 | HEK counter1 | KCC2 ouabain | HEK counter2
O=C(NC(=S)Nc1cccc(F)c1)c1cccc([N+](=O)[O-])c1 | -6 | 151* | nt | nt | nt | 0.031* | 0.15* | ? | 0.071* | 0.085* | 0.019*
Cc1onc(-c2cccc(Cl)c2Cl)c1C(=O)O/N=C(\N)c1ccc([N+](=O)[O-])o1 | -3 | -4.9* | nt | nt | nt | 0.007 | 0.0033 | ? | 0.0048* | 0.017 | 0.0079*
CCOC(=O)c1sc2nc(CSc3nc4ccccc4n3CC)[nH]c(=O)c2c1C | -60 | 2.1 | 0 | 1 | nt | nt | nt | nt | nt | nt | nt
CCN(CC)CC#CCC(O)(c1ccccc1)C1CCCCC1 (configuration not stated) | -14 | -0.68 | 11 | 19 | -2.6 | nt | nt | nt | nt | nt | nt
CC1CC(C)CN(S(=O)(=O)c2ccc(Oc3ccc([N+](=O)[O-])cc3)cc2)C1 (configuration not stated) | 13 | 0.72 | 20 | 50 | nt | nt | nt | nt | nt | nt | nt
O=C1CCCc2c1[nH]c1ccc(CN3CCCCC3)cc21 | -118 | -5.1* | 4 | 59* | nt | 0.0052 | 0.0048 | 0.029 | 0.0077 | 0.018 | 0.01
c1ccc(-c2ccc(CN3C[C@@H]4C(c5ccccc5)C5(c6ccccc6)CC4(C5)[C@H]3c3ccccc3)cc2)cc1 (some centres not stated) | 1 | 0.46 | nt | nt | nt | nt | nt | nt | nt | nt | nt
O=C(Cn1c(=O)oc2ccccc21)NC(=O)NCc1ccccc1 | -17 | -0.95 | -1 | 10 | nt | nt | nt | nt | nt | nt | nt
O=C(NNC(=S)Nc1ccc(Cl)cc1)c1ccccc1OC(F)F | -2 | 5.2* | 12 | -1 | -2.1 | 0.0071 | 0.023* | 0.033 | 0.02* | 0.029* | 0.013*

Screens: PubChem, several laboratories
